According to PubChem BioAssay (Tox21):
Several values for one entry are separate records, joined by “and”; a condition that tells them apart may be missing. Equal entries are not always repeated. Results filed as inconclusive are left out. Activity calls are given as the source filed them. Calls follow the shape of the dose curve; as a rule, active = well fitted cell-killing curve with a large enough effect in the repeat runs; inconclusive = weak or mixed curves, or effect the other way; inactive = flat fitted curve, though single readings scatter.
% is scaled to controls: 0 for no effect and ±100 for the full control effect; potency is read from the fitted curve at half-maximal effect.

Assay: cAMP Responsive Elements (CRE) small molecule antagonists, cell-based qHTS assay: qHTS cell viability counter screen (AID 2060913); also: nearly all actives have a fitted effect of over 40% in size
Conditions: CRE-bla HEK293T viability, CellTiter-Glo luminescence, 5 h; series mostly up to 92.4 µM; viability change, negative = cytotoxic: at the top concentration
Summary of the method: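 CRE-bla HEK293T cells were seeded in assay medium with 10% dialyzed FBS, incubated 18 hrs at 37 C, then exposed to compounds plus 0.25 uM final NKH477 for 3 hrs. Viability was read by CellTiter-Glo luminescence after 30 min, in the same wells.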
With `C1CCNCC1` the “viability change, negative = cytotoxic” value was -1.91% (inactive).
For `O=C(Nc1ccccc1)Nc1cnns1`, the “viability change, negative = cytotoxic” value was -10.4% (inactive).
For `CCOP(=S)(OCC)SCSC(C)(C)C`, the Potency was “inactive”.
For `N#Cc1ccccn1`, the Potency was “inactive”.
With `C[C@]12CC[C@@H](O)C[C@@H]1CC[C@@H]1[C@@H]2CC[C@]2(C)C(=O)CC[C@@H]12` the “viability change, negative = cytotoxic” value was -4.22% (inactive).
In the case of `Fc1cc(Br)ccc1CBr`, the “viability change, negative = cytotoxic” value is reported as -4.96% [at 42.5 µM] (inactive).
With `C#C[C@]1(O)CC[C@H]2[C@@H]3CCC4=CC(=O)CCC4=C3C=C[C@@]21CC` the “viability change, negative = cytotoxic” value was -6.44% [at 42.5 µM] (inactive).
For `CN=CNc1ccc(C)cc1C`, the “viability change, negative = cytotoxic” value was 4.89% (inactive).
For `Brc1ccc(Oc2cc(Br)c(Br)cc2Br)c(Br)c1`, the Potency was “inactive”.
In the case of `CCc1cnc(C2=NC(C)(C(C)C)C(=O)N2)c(C(=O)O)c1` (stereo not given), the Potency is reported as “inactive”.
For `O=NN1CCCCCC1`, the “viability change, negative = cytotoxic” value was 11.2% (inactive).
With `CC(=O)[O-].CC(=O)[O-].[Co+2]` the “viability change, negative = cytotoxic” value was 9% (inactive).
In the case of `Oc1cc(Cl)c(Cl)cc1Cl`, the Potency is reported as “inactive”.
With `C[C@]12CC[C@@H]3c4ccc(OC(=O)N(CCCl)CCCl)cc4CC[C@H]3[C@@H]1CC[C@@H]2O` the “viability change, negative = cytotoxic” value was -0.486% [at 42.5 µM] (inactive).
For `CCCCNC(=O)OCC#CI`, the “viability change, negative = cytotoxic” value was -12.8% (inactive).
For `O=c1[nH]oc2c1CCNC2`, the “viability change, negative = cytotoxic” value was 2.9% [at 42.5 µM] (inactive).
With `C=CC(=O)OCC(C)O` (stereo not given) the “viability change, negative = cytotoxic” value was 0.595% (inactive).
With `CN1CCC(O)(c2ccc(F)cc2)C(C(=O)c2ccc(F)cc2)C1` (stereo not given) the “viability change, negative = cytotoxic” value was -3.68% [at 42.5 µM] (inactive).
With `CC(C)N(C(=O)SCC(Cl)=C(Cl)Cl)C(C)C` the “viability change, negative = cytotoxic” value was -8.24% (inactive).
With `CC(C)(C)NCC(O)c1ccccc1Cl` (stereo not given) the “viability change, negative = cytotoxic” value was -4.51% [at 42.5 µM] (inactive).
In the case of `CCOc1ccc(C(C)(C)COCc2cccc(Oc3ccccc3)c2)cc1`, the “viability change, negative = cytotoxic” value is reported as 2.93% (inactive).
With `O=[N+]([O-])c1ccc(Cl)c([N+](=O)[O-])c1` the Potency was 27.7 µM (active) and 57 µM (active).
In the case of `O=[N+]([O-])/C=C/c1ccccc1`, the “viability change, negative = cytotoxic” value is reported as -10.6% (inactive).
For `O=C(Nc1ccccc1)c1ccccc1I`, the “viability change, negative = cytotoxic” value was -4.56% (inactive).
In the case of `NC(=O)C(Cl)Cl`, the “viability change, negative = cytotoxic” value is reported as -8.37% (inactive).
With `CCCCC(CC)COC(=O)c1ccccc1C(=O)OCC(CC)CCCC` (stereo not given) the “viability change, negative = cytotoxic” value was -0.216% (inactive).
With `CCCCCCCC[N+](C)(CCCCCCCC)CCCCCCCC` the Potency was 8.62 µM (active) and 48.6 µM (active).
With `CC(Cc1ccc(C(C)(C)C)cc1)CN1C[C@@H](C)O[C@@H](C)C1` (stereo not given in full) the “viability change, negative = cytotoxic” value was -5.46% (inactive).
In the case of `Oc1c(Cl)c(Cl)c(Cl)c(Cl)c1Cl`, the Potency is reported as “inactive”.
With `Clc1ccc(C(c2ccc(Cl)cc2)C(Cl)(Cl)Cl)cc1` the Potency was “inactive”.
For `OC(Cn1cncn1)(c1ccc(F)cc1)c1ccccc1F` (stereo not given), the “viability change, negative = cytotoxic” value was -7.51% (inactive).
In the case of `CCN(CC)c1c([N+](=O)[O-])cc(C(F)(F)F)c(N)c1[N+](=O)[O-]`, the Potency is reported as 54.5 µM (active).
In the case of `OC(c1ccc(F)cc1)(c1cncnc1)c1ccccc1Cl` (stereo not given), the “viability change, negative = cytotoxic” value is reported as 2.2% (inactive).
With `C[C@@H]1CN(C2CCC(C#N)(c3ccc(F)cc3)CC2)CC[C@]1(C(=O)O)c1ccccc1` (stereo not given in full) the “viability change, negative = cytotoxic” value was -0.932% [at 42.5 µM] (inactive).
With `CCN(CC)CCN1C(=O)CN=C(c2ccccc2F)c2cc(Cl)ccc21` the “viability change, negative = cytotoxic” value was 5.82% [at 42.5 µM] (inactive).
In the case of `COP(N)(=S)OC`, the “viability change, negative = cytotoxic” value is reported as -1.92% (inactive).
With `CCCN(CCC)c1c([N+](=O)[O-])cc(S(C)(=O)=O)cc1[N+](=O)[O-]` the “viability change, negative = cytotoxic” value was 0.363% (inactive).
For `COc1cc(OC)c(OC)cc1C=O`, the “viability change, negative = cytotoxic” value was 4.09% (inactive).
In the case of `COC(=O)C(C)N(C(=O)c1ccco1)c1c(C)cccc1C` (stereo not given), the “viability change, negative = cytotoxic” value is reported as 1.92% (inactive).
For `O=[N+]([O-])CCO`, the “viability change, negative = cytotoxic” value was 10.4% (inactive).
